Sampled rows, rich in hits. Any-hit rate of the full collection: about 12%.
L3MBTL1 inh: qHTS Assay for the Inhibitors of L3MBTL1. Lethal(3)malignant brain tumor-like protein 1 (Homo sapiens), Q9Y468. AlphaScreen L3MBTL1–H3K9me1 peptide binding. Potency, µM (titrated, usually from 57.1 µM), without a hit: at the top dose activity, negative = inhibition, actives largely listed as inhibitors. actives 0.66% (n = 230,000); also: % is scaled to controls: 0 for no effect and ±100 for the full control effect; nearly all actives have a fitted effect of over 60% in size
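L3MBTL1 (50 nM) pre-complexed 30 min with biotinylated H3(1-15)K9me1 peptide (75 nM), then compounds added for 30 min at room temperature; AlphaScreen streptavidin donor/nickel chelate acceptor beads (10 ug/mL final) read after 30 min dark incubation.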
HP1b chromo inh: HTS for Inhibitors of HP1-beta Chromodomain Interactions with Methylated Histone Tails; actives 0.56% (n = 390,000); Chromobox protein homolog 1 (Homo sapiens), P83916; AlphaScreen HP1-beta / biotin-H3K9me3 peptide binding; Potency, µM (titrated, usually from 114 µM), inactives show at the highest dose activity change, negative = inhibition, hits mostly inhibitors; also: nearly all actives have a fitted effect of over 70% in size
Target sequence (P83916 whole entry, looked up): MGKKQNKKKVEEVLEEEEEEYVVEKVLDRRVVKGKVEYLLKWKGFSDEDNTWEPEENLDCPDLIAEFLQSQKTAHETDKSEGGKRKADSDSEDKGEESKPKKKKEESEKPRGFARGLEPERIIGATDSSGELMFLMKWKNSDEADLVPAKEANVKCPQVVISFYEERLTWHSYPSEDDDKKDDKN
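Compound inhibition of the preformed complex between 50 nM HP1-beta and 50 nM biotinylated H3K9me3 peptide was read by AlphaScreen. Buffer was PBS pH 7.4 with 0.01% Tween-20. Incubations ran 30 min at room temperature, with 10 ug/mL donor/acceptor beads.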
BAZ2B block: qHTS Assay for Inhibitors of BAZ2B; Bromodomain adjacent to zinc finger domain protein 2B (Homo sapiens), Q9UIF8; AlphaScreen BAZ2B-H3K14Ac peptide displacement; Potency, µM (top dose mostly 114 µM), for the others: at the top dose activity change, negative = inhibition, most hits filed as inhibitors; actives 4.4% (n = 360,000); AID 504333, 2011; also: % is scaled to controls: 0 for no effect and ±100 for the full control effect; nearly all actives have a fitted effect of over 60% in size
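In this displacement format the biotinylated H3(5-23) peptide acetylated at Lys14 serves as ligand at 50 nM, with BAZ2B at 50 nM in PBS pH 7.4 containing 0.01% Tween-20. Donor and acceptor beads are 10 ug/mL final.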
G9a block: qHTS Assay for Inhibitors of Histone Lysine Methyltransferase G9a | Histone-lysine N-methyltransferase EHMT2 (Homo sapiens), Q96KQ7 | G9a H3K9 monomethylation, AlphaScreen, 2 h | Potency, µM (doses to about 102 µM), without a hit: at the highest dose activity, negative = inhibition, actives largely listed as inhibitors | actives 8.8% (n = 350,000) | AID 504332, 2011; also: % is scaled to controls: 0 for no effect and ±100 for the full control effect; nearly all actives have a fitted effect of over 75% in size
Target sequence (Q96KQ7 913-1193 limits assumed): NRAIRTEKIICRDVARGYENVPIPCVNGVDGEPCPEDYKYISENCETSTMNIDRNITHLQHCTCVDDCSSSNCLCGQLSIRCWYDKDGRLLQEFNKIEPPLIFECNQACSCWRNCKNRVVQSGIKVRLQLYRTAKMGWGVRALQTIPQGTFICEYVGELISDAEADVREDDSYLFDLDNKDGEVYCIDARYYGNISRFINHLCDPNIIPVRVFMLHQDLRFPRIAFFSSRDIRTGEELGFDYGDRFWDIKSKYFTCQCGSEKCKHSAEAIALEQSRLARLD
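Using a bead-based AlphaScreen, monomethylated H3K9 product from 2 h room-temperature reactions (G9a 20 nM, peptide 500 nM, SAM 20 uM) was detected with 0.5 ug/mL rabbit anti-H3K9me1 antibody.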
JMJD2A Tudor: qHTS Assay for Inhibitors of JMJD2A-Tudor Domain. Lysine-specific demethylase 4A (Homo sapiens), O75164. AlphaScreen JMJD2A-Tudor / H3K4me3 peptide binding. Potency, µM (doses to about 114 µM), for the others: top-dose activity change, negative = inhibition, most hits filed as inhibitors. actives 4.4% (n = 390,000). AID 504339, 2011; also: % is scaled to controls: 0 for no effect and ±100 for the full control effect; nearly all actives have a fitted effect of over 50% in size
Sfp inh: qHTS Assay for Inhibitors of Bacillus subtilis Sfp phosphopantetheinyl transferase (PPTase). 4'-phosphopantetheinyl transferase ffp (Bacillus subtilis), Q9F4F7. Biochemical Sfp PPTase activity, qHTS. Potency, µM, without a hit: largest response in the series, negative = inhibition, usual class: inhibitors. actives 3.5% (n = 310,000). AID 1490, 2009;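 also: the enzyme is Sfp with the accession as filed and its product quenches rhodamine fluorescence; 0% = enzyme reaction without inhibitor and -100% = no enzyme wells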
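Sfp 15 nM + cpd, 15 min RT; start w/ rhodamine-CoA 5 uM, BHQ-2-YbbR 12.5 uM (final); 50 mM Hepes pH 7.6, 10 mM MgCl2, 0.01% NP-40, 0.01% BSA; read 525/598 nm at 0 and 30 min.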
* marks the source's active call; other numbers are inactive results; ? = inconclusive; · = not tested or not shown; ! = a repeat was not active; [ ] = another dose, or the depositor's remark. Calls follow the shape of the dose curve; as a rule, active = well fitted curve in the direction sought with a large enough effect; inconclusive = small, poorly fitted or top-dose-only effect, or another doubt; inactive = no such curve, though single readings can be large; an effect the other way counts as inactive or inconclusive. Potency is read from the fitted curve at half-maximal effect.

SMILES | L3MBTL1 inh | HP1b chromo inh | BAZ2B block | G9a block | JMJD2A Tudor | Sfp inh
Cc1ccc(Nc2c(-c3ccsc3)nc3cccc(C)n23)cc1 | · | ? | ? | ? | 50µM* | ·
Cc1nc(S/C(=C/c2ccc(-c3cc(Cl)ccc3C)o2)C(=O)O)n[nH]1 | 3% | 13% | -33% | · | 45µM* | ?
Cn1cccc1Cc1nnc(SCC(=O)NCC2CCCO2)n1-c1ccc(F)cc1 (centres undefined) | -8% | 21% | -6% | 35µM* | 0% | -2%
Cc1ccc(C(=O)NNC(=O)c2ccc(C)cc2)cc1 | 7% | 14% | · | 8% | -15% | 13%
CC#CCN1c2ccccc2[C@]23C[C@@H](C(=O)OC)N(S(=O)(=O)c4ccc(C)cc4)C2=NC(C(=O)OC)=C(C(=O)OC)[C@H]13 | · | · | · | · | · | 6%
COC(=O)c1ccc(CSc2nc3c([nH]c4ccccc43)c(=O)n2-c2cc(C)cc(C)c2)o1 | · | 42%[57 µM] | 5% | 21%[59 µM] | 2% | ·
CCc1ccc(NC(=O)Cn2c(=O)n(CCCCC(=O)NCCc3ccc(Cl)cc3)c(=O)c3ccccc32)cc1 | · | 29% | -1% | 6%[59 µM] | -2% | ·
Cc1ccc(S(=O)(=O)N2CC(O)CC2C(=O)OCc2nc3sc(C)c(C)c3c(=O)[nH]2)cc1 (centres undefined) | -1% | 27% | -2% | 4µM* | 0% | 14%
O=S(=O)(c1ccccc1)c1nc(-c2ccc(Cl)cc2)oc1NCCCN1CCOCC1 | 0% | -21% | -7% | 45µM* | ? | ·
COc1ccc(CCCc2nnc(SCC(=O)Nc3ccc(OC)cc3)o2)cc1 | · | -5% | 3% | ? | 28µM*! | 3%
CC1CCN(CCC(=O)Nc2ccc3c(c2)OCCO3)CC1 | · | · | 56µM* | -47% | · | -13%
COc1ccc(NC(=O)c2c(NC(=O)COc3ccccc3)sc3c2CCCCC3)cc1 | · | 42% | 13% | -26%[59 µM] | -9% | ·
Cc1ccc(CNC(=O)C2CCN(S(=O)(=O)N3CC(C)CC(C)C3)CC2)cc1 (centres undefined) | · | 18% | -11% | -5% | -12% | -1%
CCCCCC(=O)Nc1cc(S(=O)(=O)N2CCOCC2)ccc1N1CCCC1 | · | 22% | -10% | 28µM* | 1% | 16%
COc1cc(C)ccc1OCCSc1nc2ccc(NC(C)=O)cc2s1 | · | 21% | ? | -8%[59 µM] | ? | ·
Cc1ccc(-n2nc3c(c2NC(=O)c2ccc(Br)o2)CSC3)c(C)c1 | -4% | 18% | -8% | 40µM* | -13% | ?
CCC(CC)c1nnc(NC(=O)Cc2ccccc2[N+](=O)[O-])s1 | -2% | -9% | -28% | 40µM* | -13% | 12%
CCn1cc(C(=O)O)c(=O)c2cc(F)c(N3CCN(C(=S)NC(=O)c4ccc(Br)cc4)CC3)cc21 | 10% | -5% | 32µM* | 7% | -14%[11.4 µM] | 4%
Cc1ccc(NC(=S)NC(=O)c2ccccc2)cc1NC(=S)NC(=O)c1ccccc1 | -6% | -5% | -26% | ? | -27% | 25µM*
COc1ccc(CCC(=O)N2CCCC(Nc3ccc(C)c(C)c3)C2)cc1OC (centres undefined) | · | -14% | ? | 45µM* | ? | 7%
COc1ccc(-c2[nH]ncc2C(=O)NCc2cccc(F)c2)cc1 | · | 29% | 4% | 4%[59 µM] | -1% | ·
CCS(=O)(=O)CCSc1nc2ccccc2o1 | 26%[11.4 µM] | 13% | 7% | 1%[59 µM] | -6% | 14%
CCOc1ccc(C(=O)Nc2nnc(S(=O)(=O)N(CC)c3ccccc3C)s2)cc1 | · | 25% | -23% | -9%[59 µM] | -4% | ·
N#C[C@H]1[C@H](c2ccccc2)[C@](C#N)(C(=O)c2ccccc2)[C@@H]2C=Cc3ccccc3N21 | -5% | · | 28µM* | 25µM* | · | 2%
CN(C)c1cccc2c1c(NC(=O)Nc1ccccc1)nn2C | -18% | 10% | -33% | 35µM* | ? | -3%
SMILES | L3MBTL1 inh | HP1b chromo inh | BAZ2B block | G9a block | JMJD2A Tudor | Sfp inh
CCOc1cc2[nH]c(=O)n(CCCCC(=O)N3CCN(c4ccc(OC)cc4)CC3)c(=O)c2cc1OCC | · | 22% | 1% | -9%[59 µM] | -6% | ·
CCC(CO)Oc1cc(NCc2cccnc2)c2ncn(C(C)C)c2c1 (centres undefined) | -2% | 10% | · | · | 79µM* | ·
Cc1ccccc1-n1cc[nH]c1=S | · | 16% | 5% | 13µM* | 10µM* | -12%
CN(C)c1ccc(NC(=O)c2cccc(C(=O)Nc3ccc(N(C)C)cc3)n2)cc1 | ? | 40µM* | 7.9µM* | 3.2µM* | 16µM* | -24%
CCOc1ccc(CCNC(=O)CSC(=S)N2CCCC2)cc1OCC | -1% | -5% | 7% | 40µM* | ? | ·
O=c1[nH]c(CSc2nc3ccccc3s2)nc2cc(Cl)ccc12 | -4% | · | -16% | 28µM* | · | -23%
COCCCN=C1NN=C(c2cc(C)n(Cc3ccco3)c2C)CS1 | -2% | -3% | ? | ? | ? | ?
CCC(C)(C)c1nnc(NC(=O)C2CC(=O)N(CCc3ccc(F)cc3)C2)s1 (centres undefined) | · | -9% | 2% | 45µM* | -9% | -6%
COc1ccccc1NC(=O)Cn1nnc(-c2ccccc2NC(=O)c2cccs2)n1 | 4% | 27% | 3% | -46%[59 µM] | -5% | 50µM*
CC(=O)Nc1ccc(SCC(Cc2ccccc2)N2CCN(CCc3ccccc3)CCC2=O)cc1 (centres undefined) | · | 15% | · | · | ? | -21%
FC(F)(F)c1ccc2c(c1)n(Cc1ccccc1)c1[n+]2CCCCC1 | · | 9% | ? | 28µM* | ? | -38%
Cn1nnnc1SCC1=C(C(=O)O)N2C(=O)C(NC(=O)C(OC=O)c3ccccc3)C2SC1 (centres undefined) | · | · | · | -34%[2.33 µM] | · | -73%
O=[N+]([O-])c1cc(S(=O)(=O)Nc2ccccc2)ccc1N1CCN(c2ccc(O)cc2)CC1 | -14% | -83% | 28µM* | 5µM* | 13µM* | 56µM*
COCCCN1C(=O)C(O)=C(C(=O)c2ccc(C)o2)C1c1cccc(Br)c1 (centres undefined) | 1% | 27% | -34% | -35%[59 µM] | 89µM* | 19%
CCCCn1c(=O)n(CC(=O)Nc2ccc(C)c(Cl)c2)c(=O)c2c1ncn2Cc1ccco1 | -6% | 22% | 4% | 25µM* | -4% | ?
Cc1ccc(Cn2c(CO)cnc2SCC(=O)Nc2cccc(F)c2)cc1 | · | 23% | ? | ? | -31% | ·
CCC(Nc1ccc(OC)cc1)C(=O)N/N=C/c1ccc([N+](=O)[O-])cc1 (centres undefined) | -6% | -20% | 45µM* | ? | ? | -1%
COc1ccc(NC(=O)c2c(C)oc3ccc(O)c(CN4CCN(Cc5ccccc5)CC4)c23)cc1 | · | 15% | -10% | ? | -23% | ·

Source: PubChem BioAssay (National Center for Advancing Translational Sciences (NCATS))
